We go through eight compounds from PubChem BioAssay (Tox21).

Test [1] can be described thus: qHTS assay to identify small molecule agonists of the sonic hedgehog signaling (Shh) pathway (AID 1259368).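 Further: NIH/3T3-derived 3T3Gli1-Luc cells carrying a stable Gli1-driven firefly luciferase reporter; series mostly up to about 92 µM; nearly all actives have a fitted effect of over 15% in size.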 The procedure, abridged:
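Hedgehog pathway agonism scored by increased firefly luciferase luminescence in 3T3Gli1-Luc cells treated 24 hr at 37 C; detection used a 30 min room-temperature reagent incubation.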
Background: qHTS replaces the single test concentration by a dilution series.

The nature of test [2]: qHTS assay to identify small molecule antagonists of the sonic hedgehog signaling (Shh) pathway (AID 1259369). Further: nearly all actives have a fitted effect of over 45% in size. Further: potency means the concentration at half of the fitted maximal effect. In short, it runs like this:
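NIH/3T3 stable Gli1-Luc clone, 2,000 cells/well, 4hr settle; cpd + conditioned medium 24hr; Luc reagent 30min RT; luminescence.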

Test [3] deals with Estrogen receptor beta (Homo sapiens) (UniProt Q92731). In words: qHTS assay to identify small molecule agonists of the estrogen receptor beta (ER-beta) signaling pathway (AID 1259377; active means well fitted activation curve with a large enough effect in the signal ratio in the repeat runs, not every such curve was filed as active; the % refers to the signal ratio). In short, it runs like this:
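Beta-lactamase reporter readout: fluorescence of LiveBLAzer B/G FRET substrate after 2 h at room temperature, following 16 h compound treatment of ER-beta-UAS-bla HEK293T cells at 37C in 2% charcoal-stripped FBS medium.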

A short description of test [4]: qHTS assay to identify small molecule agonists of the androgen receptor (AR) signaling pathway in the presence of an antagonist - cell viability counter screen (AID 1259379; active means well fitted curve in the direction sought with a large enough effect in the repeat runs; an effect the other way counts as inactive or inconclusive; further: nearly all actives have a fitted effect of over 25% in size; further: potency means the concentration at half of the fitted maximal effect). The procedure, abridged: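 MDA-kb2 viability measured by CellTiter-Fluor fluorescence in the same wells as the luciferase signal; nilutamide 3.0uM final; 15-point compound titration; 16 hr at 37C.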

A short description of test [5]: qHTS assay to identify small molecule agonists of the estrogen receptor beta (ER-beta) signaling pathway - cell viability counter screen (AID 1259380; active means well fitted curve in the direction sought with a large enough effect in the repeat runs; an effect the other way counts as inactive or inconclusive; further: nearly all actives have a fitted effect of over 30% in size; further: potency means the concentration at half of the fitted maximal effect). In short, it runs like this:
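Measured: luminescence from CellTiter-Glo after 30 min at room temperature, added to wells already read for the LiveBLAzer FRET reporter (2 hr substrate); ER-beta-UAS-bla HEK293T cells had 16 hr compound treatment at 37C, 5% CO2.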

Test [6] addresses Estrogen receptor (Homo sapiens) (UniProt P03372). The test can be described thus: qHTS assay to identify small molecule agonists of the estrogen receptor alpha (ER-alpha) signaling pathway in the presence of an antagonist (AID 1259383). Further: top concentration of the series differs between compounds; nearly all actives have a fitted effect of over 15% in size. The procedure, abridged: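 Quantitative HTS confirmation: compounds titrated at 15 concentrations onto estrogen-deprived VM7Luc4E2 cells carrying a four-ERE luciferase construct, with ICI-182,780 present at 10.0nM final. Signal is luminescence after 22hr exposure.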

The nature of test [7]: qHTS assay to identify small molecule agonists or antagonists of the thyroid stimulating hormone receptor (TSHR) signaling pathway - wild type cell line counter screen (AID 1259384). The procedure, abridged:
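Wild-type Hek293 cells, 800/well, 18 h at 37C, then compound with Ro20-1724 for 30 min RT. cAMP by HTRF (cAMP-d2/anti-cAMP cryptate), 1 h RT, fluorescence read. 15 concentrations, triplicates.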

Test [8] has as its target Thyrotropin receptor (Homo sapiens) (UniProt P16473). The test can be described thus: qHTS assay to identify small molecule antagonists of the thyroid stimulating hormone receptor (TSHR) signaling pathway (AID 1259385). Further: nearly all actives have a fitted effect of over 20% in size. The procedure, abridged:
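TSHR-HEK293 cells (800/well) plated 18 h, then compounds with Ro20-1724 and TSH at 1.5 ng/mL final, 30 min at room temperature. cAMP quantified by HTRF (cAMP-d2/anti-cAMP-cryptate, 1 h); 15 concentrations in triplicate.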

Test [9] can be described thus: qHTS assay to identify small molecule agonists of the estrogen receptor alpha (ER-alpha) signaling pathway in the presence of an antagonist - cell viability counter screen (AID 1259386; active means well fitted curve in the direction sought with a large enough effect in the repeat runs; an effect the other way counts as inactive or inconclusive;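 further: series mostly up to about 92 µM; cells exposed to compounds for 22 h at 37 °C before the viability read; nearly all actives have a fitted effect of over 30% in size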). In short, it runs like this:
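The test measures whether compounds kill ER-alpha reporter cells (VM7Luc4E2) under antagonist co-treatment (ICI-182,780, 10.0nM). Fluorescence from CellTiter-Fluor is read after a 22hr exposure.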

Test [10] addresses Progesterone receptor (Homo sapiens) (UniProt P06401). The test can be described thus: qHTS assay to identify small molecule agonists of the progesterone receptor (PR) signaling pathway (AID 1346784). Further: nearly all actives have a fitted effect of over 30% in size. In short, it runs like this:
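HEK 293T PR-UAS-bla reporter cells, 2% charcoal-stripped FBS; 6 hr settle at 37C/5% CO2, compound (DMSO) 16 hr, LiveBLAzer B/G FRET substrate 2 hr RT, fluorescence intensity read.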

Test [11] shares this target. In words: qHTS assay to identify small molecule antagonists of the progesterone receptor (PR) signaling pathway (AID 1346795; active means well fitted inhibition curve with a large enough effect in the signal ratio in the repeat runs, not every such curve was filed as active; the % refers to the signal ratio; further: potency means the concentration at half of the fitted maximal effect). The procedure, abridged: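 Beta-lactamase reporter, HEK293T PR-UAS-bla line; 2% charcoal-stripped FBS; 6 hr pre-incubation, 37C/5% CO2. Compound + R5020 1 nM final, 16 hr. LiveBLAzer B/G FRET substrate, 2 hr RT; fluorescence intensity read.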

A short description of test [12]: qHTS assay to identify small molecule antagonists of the progesterone receptor (PR) signaling pathway - cell viability counter screen (AID 1346798; active means well fitted curve in the direction sought with a large enough effect in the repeat runs; an effect the other way counts as inactive or inconclusive; further: nearly all actives have a fitted effect of over 50% in size; further: potency means the concentration at half of the fitted maximal effect). In short, it runs like this:
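Luminescence readout (CellTiter-Glo, 30 min, RT) of viability in PR-UAS-bla HEK293T cells exposed to compound and R5020 agonist for 16 hr at 37C, 5% CO2; run in the same wells as the beta-lactamase reporter read.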

Test [13] in a line: qHTS assay to identify small molecule agonists of the progesterone receptor (PR) signaling pathway - cell viability counter screen (AID 1346799). Further: nearly all actives have a fitted effect of over 45% in size. Further: potency means the concentration at half of the fitted maximal effect. In short, it runs like this:
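HEK293T PR-UAS-bla, 3,000 cells/well, 2% charcoal-stripped FBS; 6 h settle, compound 16 h at 37C/5% CO2; LiveBLAzer 2 h RT, then CellTiter-Glo 30 min RT, luminescence read.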

Test [14] is described as follows: qHTS assay to identify small molecule antagonists of the TGF-beta/Smad signaling pathway - cell viability counter screen (AID 1346824; active means well fitted curve in the direction sought with a large enough effect in the repeat runs; an effect the other way counts as inactive or inconclusive; further: nearly all actives have a fitted effect of over 50% in size). In short, it runs like this: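 SBE-bla HEK 293T cells, incubated overnight, then compound plus 0.25 ng/mL TGF-beta1 (stock added) for 5 hr at 37 C. Viability was read in the same wells by CellTiter-Glo luminescence after 30 min at room temperature.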

Test [15] in a line: qHTS assay to identify small molecule agonists of the TGF-beta/Smad signaling pathway - cell viability counter screen (AID 1346829; active means well fitted curve in the direction sought with a large enough effect in the repeat runs; an effect the other way counts as inactive or inconclusive; further: nearly all actives have a fitted effect of over 45% in size; further: potency means the concentration at half of the fitted maximal effect). In short, it runs like this:
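HEK 293T SBE-bla line, 5 hr compound exposure at 37 C, multiplexed CellTiter-Glo viability read by luminescence.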

Test [16] is described as follows: qHTS assay to identify small molecule agonists of the TGF-beta/Smad signaling pathway (AID 1346859; active means well fitted activation curve with a large enough effect in the signal ratio in the repeat runs, not every such curve was filed as active; the % refers to the signal ratio; further: series mostly up to about 77 µM). The procedure, abridged:
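Read-out: fluorescence at 460 and 530 nm (405 nm excitation) after a 2 hr room-temperature incubation with beta-lactamase FRET substrate. SBE-bla HEK 293T cells had been treated with test compounds for 5 hr at 37 C.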

Test [17] concerns the target Thyrotropin-releasing hormone receptor (Homo sapiens) (UniProt P34981). The test can be described thus: qHTS assay to identify small molecule antagonists of the thyrotropin-releasing hormone receptor (TRHR) signaling pathway (AID 1346877; active means well fitted inhibition curve with a large enough effect in the repeat runs, not every such curve was filed as active; further: series mostly up to about 51 µM). In short, it runs like this:
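Overnight-plated (18 h, 37 °C) HEK293 cells expressing TRHR were dye-loaded 2 h, treated with compound, then stimulated with TRH at 1 nM final. Fluorescence intensity was captured every second for 3 min.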

Test [18] in a line: qHTS assay to identify small molecule antagonists of the estrogen receptor beta (ER-beta) signaling pathway - cell viability counter screen (AID 1259382; active means well fitted curve in the direction sought with a large enough effect in the repeat runs; an effect the other way counts as inactive or inconclusive; further: nearly all actives have a fitted effect of over 55% in size; further: potency means the concentration at half of the fitted maximal effect). The procedure, abridged: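 Readout: luminescence, CellTiter-Glo, same wells as bla assay. System: ER-beta-UAS-bla GripTite HEK293T, 2% charcoal-stripped FBS. Exposure: compounds plus 1nM 17-beta-estradiol, 16 hr, 37C.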
In test [19] the target is Androgen receptor (Homo sapiens) (UniProt P10275). In words: qHTS assay to identify small molecule agonists of the androgen receptor (AR) signaling pathway in the presence of an antagonist (AID 1259381). Further: nearly all actives have a fitted effect of over 15% in size. The procedure, abridged: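 Luminescent ONE-Glo read, 30min at room temperature, follows 16hr compound exposure (15 concentrations) of MDA-kb2 cells at 37C, 0% CO2, with nilutamide added at 3.0uM final.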

Several values for one entry are separate records, joined by “and”; a condition that tells them apart may be missing. Equal entries are not always repeated. Results filed as inconclusive are left out. The source holds several records for some structures; these can differ, active in one and inactive in another. Activity calls are given as the source filed them. Unless noted, the call rests on the fitted dose curve.

Chain of Thyrotropin receptor (Homo sapiens) (P16473 whole entry, looked up): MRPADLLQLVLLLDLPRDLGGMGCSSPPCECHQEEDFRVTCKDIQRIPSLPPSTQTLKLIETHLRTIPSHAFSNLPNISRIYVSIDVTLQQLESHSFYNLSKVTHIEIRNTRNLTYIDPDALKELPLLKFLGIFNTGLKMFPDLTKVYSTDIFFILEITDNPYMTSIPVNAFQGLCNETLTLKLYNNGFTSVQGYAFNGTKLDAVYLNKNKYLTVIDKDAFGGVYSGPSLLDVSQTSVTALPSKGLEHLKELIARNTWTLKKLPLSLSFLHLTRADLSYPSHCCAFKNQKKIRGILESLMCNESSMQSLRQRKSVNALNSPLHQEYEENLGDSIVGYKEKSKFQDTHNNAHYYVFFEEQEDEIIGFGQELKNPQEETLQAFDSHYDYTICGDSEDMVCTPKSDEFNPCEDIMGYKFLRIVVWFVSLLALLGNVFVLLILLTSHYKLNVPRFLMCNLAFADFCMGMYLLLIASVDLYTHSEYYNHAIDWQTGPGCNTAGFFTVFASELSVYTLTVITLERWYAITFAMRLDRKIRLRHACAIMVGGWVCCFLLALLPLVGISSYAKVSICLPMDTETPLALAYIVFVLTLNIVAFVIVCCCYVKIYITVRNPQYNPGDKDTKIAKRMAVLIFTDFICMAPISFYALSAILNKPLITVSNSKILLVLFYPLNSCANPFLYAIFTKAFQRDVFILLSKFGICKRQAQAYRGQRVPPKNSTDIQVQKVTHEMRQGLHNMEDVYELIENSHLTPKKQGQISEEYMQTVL
Chain of Estrogen receptor beta (Homo sapiens) (Q92731 whole entry, looked up): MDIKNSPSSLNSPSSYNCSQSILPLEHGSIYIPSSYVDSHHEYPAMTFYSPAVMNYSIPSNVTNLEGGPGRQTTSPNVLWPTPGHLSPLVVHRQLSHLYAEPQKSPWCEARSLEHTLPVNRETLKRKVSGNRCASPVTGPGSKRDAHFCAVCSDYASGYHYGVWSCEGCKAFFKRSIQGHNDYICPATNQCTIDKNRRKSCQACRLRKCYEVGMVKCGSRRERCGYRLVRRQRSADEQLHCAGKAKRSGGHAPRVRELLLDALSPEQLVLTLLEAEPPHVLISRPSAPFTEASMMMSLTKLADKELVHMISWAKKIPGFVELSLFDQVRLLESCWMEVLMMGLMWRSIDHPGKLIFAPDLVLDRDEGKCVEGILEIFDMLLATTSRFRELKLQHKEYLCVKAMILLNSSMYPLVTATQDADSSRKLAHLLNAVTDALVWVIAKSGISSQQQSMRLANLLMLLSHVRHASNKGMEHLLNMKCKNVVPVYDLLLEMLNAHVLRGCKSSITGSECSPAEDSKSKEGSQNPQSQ
Chain of Thyrotropin-releasing hormone receptor (Homo sapiens) (P34981 whole entry, looked up): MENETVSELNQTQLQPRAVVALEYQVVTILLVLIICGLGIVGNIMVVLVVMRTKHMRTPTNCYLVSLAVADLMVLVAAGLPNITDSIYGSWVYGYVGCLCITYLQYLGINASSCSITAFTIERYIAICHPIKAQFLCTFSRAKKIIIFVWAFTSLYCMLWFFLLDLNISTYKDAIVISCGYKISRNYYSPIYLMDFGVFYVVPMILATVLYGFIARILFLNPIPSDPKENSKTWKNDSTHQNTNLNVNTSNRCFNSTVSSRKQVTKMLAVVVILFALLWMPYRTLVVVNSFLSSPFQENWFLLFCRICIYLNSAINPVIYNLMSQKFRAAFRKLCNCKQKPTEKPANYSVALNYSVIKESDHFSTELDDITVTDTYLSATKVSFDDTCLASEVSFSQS
Chain of Estrogen receptor (Homo sapiens) (P03372 whole entry, looked up): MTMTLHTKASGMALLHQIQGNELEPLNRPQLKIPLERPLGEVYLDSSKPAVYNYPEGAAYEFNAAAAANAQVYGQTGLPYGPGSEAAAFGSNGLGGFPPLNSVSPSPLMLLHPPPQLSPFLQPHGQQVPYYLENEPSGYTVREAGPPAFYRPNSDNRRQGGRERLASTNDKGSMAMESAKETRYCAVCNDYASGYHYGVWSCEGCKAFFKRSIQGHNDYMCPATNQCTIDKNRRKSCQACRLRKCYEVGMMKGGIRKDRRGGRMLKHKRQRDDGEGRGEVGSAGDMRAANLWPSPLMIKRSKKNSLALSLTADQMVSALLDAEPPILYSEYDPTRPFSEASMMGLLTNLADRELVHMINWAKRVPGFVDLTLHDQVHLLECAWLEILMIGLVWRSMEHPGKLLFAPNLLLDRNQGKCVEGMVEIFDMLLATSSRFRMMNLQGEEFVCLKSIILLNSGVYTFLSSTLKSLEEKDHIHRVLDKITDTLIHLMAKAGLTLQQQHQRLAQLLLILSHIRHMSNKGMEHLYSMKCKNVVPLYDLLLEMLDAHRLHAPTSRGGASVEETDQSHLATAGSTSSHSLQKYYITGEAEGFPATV
Chain of Progesterone receptor (Homo sapiens) (P06401 whole entry, looked up): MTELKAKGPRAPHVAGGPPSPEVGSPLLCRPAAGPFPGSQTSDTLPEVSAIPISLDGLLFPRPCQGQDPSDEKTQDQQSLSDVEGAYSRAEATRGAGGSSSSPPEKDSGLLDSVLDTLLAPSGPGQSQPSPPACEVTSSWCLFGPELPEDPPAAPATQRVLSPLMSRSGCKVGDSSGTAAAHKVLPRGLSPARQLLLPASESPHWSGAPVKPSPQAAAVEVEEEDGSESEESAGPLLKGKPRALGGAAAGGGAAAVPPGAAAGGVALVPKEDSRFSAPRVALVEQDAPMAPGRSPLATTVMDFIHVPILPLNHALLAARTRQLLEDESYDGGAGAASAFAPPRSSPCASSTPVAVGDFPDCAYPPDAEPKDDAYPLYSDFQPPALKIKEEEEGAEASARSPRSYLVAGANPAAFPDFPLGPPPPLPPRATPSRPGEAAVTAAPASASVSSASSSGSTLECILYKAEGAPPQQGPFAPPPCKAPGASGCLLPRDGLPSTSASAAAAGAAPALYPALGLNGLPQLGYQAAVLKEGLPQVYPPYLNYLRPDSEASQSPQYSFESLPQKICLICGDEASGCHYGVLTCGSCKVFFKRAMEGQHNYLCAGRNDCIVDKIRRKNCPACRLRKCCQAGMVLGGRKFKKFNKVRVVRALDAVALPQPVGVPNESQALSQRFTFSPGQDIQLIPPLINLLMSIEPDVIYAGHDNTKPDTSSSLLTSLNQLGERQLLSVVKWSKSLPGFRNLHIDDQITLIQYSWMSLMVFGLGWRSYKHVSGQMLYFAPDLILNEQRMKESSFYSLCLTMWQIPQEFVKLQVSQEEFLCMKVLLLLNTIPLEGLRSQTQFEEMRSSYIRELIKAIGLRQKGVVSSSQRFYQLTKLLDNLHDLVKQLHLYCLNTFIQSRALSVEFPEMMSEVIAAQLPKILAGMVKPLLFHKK
Chain of Androgen receptor (Homo sapiens) (P10275 whole entry, looked up): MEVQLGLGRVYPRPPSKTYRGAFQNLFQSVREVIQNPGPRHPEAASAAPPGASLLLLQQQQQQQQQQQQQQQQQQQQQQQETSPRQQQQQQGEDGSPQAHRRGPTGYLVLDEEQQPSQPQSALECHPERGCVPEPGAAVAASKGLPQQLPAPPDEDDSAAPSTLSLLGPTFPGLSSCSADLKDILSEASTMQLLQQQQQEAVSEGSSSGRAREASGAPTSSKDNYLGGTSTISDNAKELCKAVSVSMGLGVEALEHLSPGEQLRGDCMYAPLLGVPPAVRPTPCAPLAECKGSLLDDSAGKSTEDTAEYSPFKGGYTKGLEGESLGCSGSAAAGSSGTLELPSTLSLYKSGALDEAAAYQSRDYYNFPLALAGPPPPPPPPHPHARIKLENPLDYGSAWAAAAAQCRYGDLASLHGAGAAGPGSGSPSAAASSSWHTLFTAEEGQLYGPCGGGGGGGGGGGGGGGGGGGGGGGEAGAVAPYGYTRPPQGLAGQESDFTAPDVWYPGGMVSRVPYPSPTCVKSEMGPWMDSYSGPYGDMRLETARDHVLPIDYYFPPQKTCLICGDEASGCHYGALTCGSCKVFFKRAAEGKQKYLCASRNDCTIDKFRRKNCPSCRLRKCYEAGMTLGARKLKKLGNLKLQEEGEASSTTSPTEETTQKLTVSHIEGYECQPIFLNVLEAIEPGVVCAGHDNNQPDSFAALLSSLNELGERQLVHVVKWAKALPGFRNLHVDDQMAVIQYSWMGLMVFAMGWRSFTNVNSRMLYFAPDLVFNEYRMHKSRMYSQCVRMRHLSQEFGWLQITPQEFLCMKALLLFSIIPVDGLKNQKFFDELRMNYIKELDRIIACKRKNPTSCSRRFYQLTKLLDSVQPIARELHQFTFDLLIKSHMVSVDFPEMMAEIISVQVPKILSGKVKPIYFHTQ

With `CCCCN(CCCC)N=O`, the Potency entry in test [1], in [2], in test [3], in test [4], in test [5] and in test [6] was “inactive” in each case. The Potency result in test [9], in test [10], in test [11], in test [12], in test [13] and in test [14] was “inactive” each time. Further, the Potency entry in [15] and in test [17] was “inactive” in each case. Further, the compound was called inactive in test [7], in test [8] and in [16].
In the case of `Oc1cc(Cl)ccc1Oc1ccc(Cl)cc1Cl`, the Potency entry in test [1], in test [3] and in test [14] was “inactive” in each case. Besides, the Potency in [2] was 5.58 µM (active); in test [4], 27.9 µM (active); in test [5] it was 39.5 µM (active); in [18] it was 41.8 µM (active); in test [11], 13.3 µM (active); in [12], 31.4 µM (active). The Potency in [13] is 31.4 µM (active) and inactive; in test [15] it was 39.8 µM (active) and inactive. Further, the compound was classed as inactive in test [16].
On to `CCOC(=S)S`, for which the Potency result in test [1], in [3], in test [4], in test [9], in test [14] and in test [15] was “inactive” each time. For the same compound, the Potency was 10.9 µM (active) and 13 µM (active) in [2]; 10.3 µM (active) in test [5]; 4.86 µM (active) in [12]; 4.86 µM (active) in test [13]. For the same compound, the result in test [7], in test [8] and in test [16] was inactive.
Turning to `O=C(O)CC[N+](=O)[O-]`, the Potency entry in test [1], in test [2], in [4], in test [5], in test [19] and in test [18] was “inactive” in each case. Moreover, the Potency entry in [9], in [10], in test [11], in test [12], in test [13] and in test [14] was “inactive” in each case. The Potency result in test [15] was “inactive”. Besides, the compound was called inactive in [16].
Turning to `CCCCN(CC)c1c([N+](=O)[O-])cc(C(F)(F)F)cc1[N+](=O)[O-]`, the Potency entry in [1], in [2], in [3], in test [4], in [18] and in test [9] was “inactive” each time. Further, the Potency entry in test [11], in [12], in test [13], in test [14], in test [15] and in test [17] was “inactive” in each case. The result in test [7], in [8] and in test [16] was inactive.
On to `NNC(=S)NN`, for which the Potency result in [1], in test [3], in test [4], in test [6], in test [9] and in test [10] was “inactive” throughout. Besides, the Potency result in test [12], in test [13], in [14], in test [15] and in test [17] was “inactive” in each case. The Potency in test [2] is 28.1 µM (active) and 24.3 µM (active); in test [11], 62.8 µM (active) and 54.5 µM (active). Also, the compound was classed as inactive in [7], in test [8] and in test [16].
As for `c1ccc(NNc2ccccc2)cc1`, the Potency entry in test [1], in test [2], in [3], in test [4], in test [9] and in test [10] was “inactive” in each case. For the same compound, the Potency entry in [11], in [12], in test [13], in [14], in [15] and in test [17] was “inactive” each time. Besides, the result in test [7], in [8] and in test [16] was inactive.
Regarding `c1ccc(P(c2ccccc2)c2ccccc2)cc1`, the Potency entry in test [1], in test [3], in test [4], in [6], in test [9] and in [10] was “inactive” throughout. Also, the Potency result in test [12], in [13], in test [14], in test [15] and in test [17] was “inactive” in each case. Also, the Potency result in test [2] was “inactive and 17.2 µM (active)”. Further, the compound was classed as inactive in test [7], in [8] and in test [16].
